Compound activity as filed in PubChem BioAssay.
PTAP-TSG101 blk: qHTS Validation Assay for Inhibitors of HIV-1 Budding by Blocking the Interaction of PTAP/TSG101: Sytravon Library Screen | Fluorescence polarization, FITC-PTAP peptide/Tsg101, 20 min | Potency, µM (highest dose often 115 µM), hits mostly inhibitors | 44,000 tested, under 10 active | AID 1347069, 2019; note: potency is the fitted concentration of half-maximal effect; 0% is about no effect
Target sequence (Q99816 whole entry, looked up): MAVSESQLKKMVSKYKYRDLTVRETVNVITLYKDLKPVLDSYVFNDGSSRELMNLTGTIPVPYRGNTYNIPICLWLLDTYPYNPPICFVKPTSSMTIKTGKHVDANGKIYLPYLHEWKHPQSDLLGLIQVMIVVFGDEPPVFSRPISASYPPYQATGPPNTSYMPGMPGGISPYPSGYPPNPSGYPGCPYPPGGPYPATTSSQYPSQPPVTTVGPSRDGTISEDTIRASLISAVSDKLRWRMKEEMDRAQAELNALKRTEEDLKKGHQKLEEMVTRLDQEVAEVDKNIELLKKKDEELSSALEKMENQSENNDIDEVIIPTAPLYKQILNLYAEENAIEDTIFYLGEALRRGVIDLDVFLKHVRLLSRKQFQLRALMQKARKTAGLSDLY
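FITC-labeled PTAP peptide (50 nM final) binding to Tsg101 binding domain (10 uM final) read by fluorescence polarization after 20 min at r.t. in HEPES pH 7.5 buffer. Actives by CRC class, <25 µM.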
DRV1 agonist: qHTS for Agonists of Human Resolvin D1 Receptor DRV1 | CHO-K1 GPR32 beta-arrestin PathHunter luminescence, 90 min; zero percent set by DMSO-only wells | activation, % at 76.9 µM | hit rate 2.5% among 48,000 | AID 1346428, 2018;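 active = activation of at least 60% and not above a set upper limit, about 1 call in 100 departs from these limits; inconclusive = activation of 40% to 60%, or above that upper limit; inactive = activation under 40%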; note: 0% is about no effect
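Agonism was scored by beta-Gal fragment complementation (chemiluminescent read, 1 h detection at ambient temperature) reporting beta-arrestin binding to GPR32 in engineered CHO-K1 cells. Compound treatment lasted 90 min at 37 C, normalized to a DMSO basal control.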
B2AR arrestin ag: qHTS assay of beta-arrestin-biased ligands of beta2-adrenergic receptor: NCGC Sytravon Library Screen. HTLA Tango cells, beta-arrestin recruitment, luciferase luminescence, 18 h. Potency, µM (highest dose often 46.1 µM), hits mostly activators. 44,000 tested, under 10 active;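 note: potency is the fitted concentration of half-maximal effect; 0% = DMSO and full agonism = EC100 isoproterenol or metaproterenol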
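Receptor–beta-arrestin recruitment read by tTA-responsive luciferase: compound titrations (up to 46 µM) incubated 18 h with Tango cells, then luminescent substrate 15 min at room temperature. Concentration-response fits classified by r2, efficacy and activity.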
GALC G270D up: A Novel Cell-Based Assay to Identify Small Molecules for B -Galactocerebrosidase | 145M-Twi-hGALC-G270D cells (Twitcher mouse brain line with human GALC G270D), HMU-beta-Gal fluorescence, 48 h | Potency, µM (highest dose often 57.5 µM), actives largely listed as activators | hit rate 0.1% among 45,000 | AID 1159614, 2016; note: potency is the fitted concentration of half-maximal effect; 0% is about no effect; nearly all actives have a fitted effect of over 65% in size
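Live 145M-Twi cells (Twitcher mouse brain-derived, GALC-null) stably expressing human GALC-G270D, with a wild-type GALC line, were compound-treated. Residual GALC activity was then read as fluorescence from 0.1 mM final HMU-β-gal at pH 5.2; higher signal means activation.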
Numbers without * were called inactive; i = inactive; ? = inconclusive; . = no result shown. Rows were chosen to be rich in hits. Some 2.9% of all compounds tested hit in one or more screens of this group. Unless noted, calls come from the whole dose curve; as a rule, active = well fitted curve in the direction sought with a large enough effect; inconclusive = small, poorly fitted or top-dose-only effect, or another doubt; inactive = no such curve, though single readings can be large; an effect the other way counts as inactive or inconclusive.

SMILES	PTAP-TSG101 blk	DRV1 agonist	B2AR arrestin ag	GALC G270D up
CCN(CCCNC(=O)c1cc2c(Cl)nc3ccccc3c2s1)Cc1ccccc1	i	95.3*	i	i
CCc1ccc(NC(=O)CSc2nc3n[nH]c(C)c3c(=N)n2-c2ccccc2C)cc1	i	61.7*	i	i
O=C(c1ccc(CSc2nc3ccncc3n2Cc2ccc(F)cc2)cc1)N1CCCCCC1	i	61.4*	i	i
CC(=O)c1cccc(NC(=O)CCS(=O)(=O)c2ccc(Br)s2)c1	i	12.6	i	i
CC(NC(=O)Cc1ccc(NC(=O)N2CCCCc3ccccc32)cc1)c1ccccc1 (centres undefined)	i	-16.3	i	i
CNC(=O)c1c(I)c(NC(=O)CCCCC(=O)Nc2c(I)c(C(=O)O)c(I)c(C(=O)NC)c2I)c(I)c(C(=O)O)c1I	.	5.1	.	i
Cc1ccc(NC(=O)CCS(=O)(=O)c2ccc(Br)s2)c(Br)c1	i	70.9*	i	i
OCCN1CCN(CCCN2c3ccccc3Sc3ccc(C(F)(F)F)cc32)CC1	.	-14.4	.	i
COc1cc(/C=C/C(=O)O[C@H]2CC[C@]34C[C@]35CC[C@]3(C)[C@@H]([C@H](C)CCC=C(C)C)CC[C@@]3(C)[C@@H]5CC[C@H]4C2(C)C)ccc1O	.	27.9	.	i
CN1CCN(Cc2c(O)ccc3cc(-c4ccccc4)c(=O)oc23)CC1	i	3.7	i	i
CCOc1ccc(C2Nc3c(C)cccc3-c3cc(C)nn32)cc1 (centres undefined)	i	-7.9	i	25.1µM*
CCN(CCCNC(=O)CSc1cc(=O)n(C)c2ccccc12)c1ccccc1	i	-3.4	i	i
Cc1ccccc1-n1c2nc(=O)[nH]c(=O)c-2cc2c(Cl)cccc21	i	11.8	i	i
Nc1ccc(N)c([N+](=O)[O-])c1	.	-103.1	.	i
Cc1cccc(NC(=O)c2cc(S(=O)(=O)NCc3ccc4c(c3)OCO4)ccc2F)c1C	i	-11.3	i	i
Cc1cc(C)c2c(CC(=O)Nc3nnc(C(C)C)s3)coc2c1	i	65.2*	i	i
Cc1coc2ccccc2c1=O	.	16.4	.	i
O=C(COc1ccc(F)cc1)Nc1ccc2nc(SCc3ccccc3)sc2c1	i	0.1	i	i
COc1cc(NC(=O)c2cc(Cl)c(OC)c(Cl)c2)ccc1NC(=O)c1cc2ccccc2o1	i	2.2	i	i
Cc1ccc(C)c(Nc2cc(C(=O)NCCCN(C)C3CCCCC3)c3ccccc3n2)c1	i	-8.5	i	i
Cc1ccc(Cl)c2sc(N3CCN(C(=O)C4CC4)CC3)nc12	i	73.0*	i	i
CCOc1ccc(S(=O)(=O)N2CCC(n3c(C)nc4cccnc43)CC2)cc1	i	75.6*	i	i
COc1cc(N)c(Cl)cc1C(=O)NC1CCN(CCCOc2ccc(F)cc2)CC1OC (centres undefined)	.	63.8*	.	i
Cc1ccc(-n2ncc3c(NCCc4ccccc4)ncnc32)cc1Cl	i	117.2*	i	i
CCn1c(=O)cc(OCC(=O)N2CCN(c3ccc(OC)cc3)CC2)c2ccccc21	i	80.8*	i	i
SMILES	PTAP-TSG101 blk	DRV1 agonist	B2AR arrestin ag	GALC G270D up
CCn1c(=O)cc(OCC(=O)NCc2ccccc2OC)c2ccccc21	i	118.0*	i	i
CCCc1cc(=O)[nH]c(Nc2ccc(C(=O)O)cc2)n1	i	-2.1	i	.
O=C(CCNS(=O)(=O)c1ccc(Br)s1)Nc1ccc(Br)cc1	i	88.6*	i	i
COc1ccc(Cl)cc1NC(=O)c1sc2nc(-c3ccc(OC)c(OC)c3)ccc2c1N	i	8.6	i	11.2µM*
CN(C)CCn1nnnc1SCC1=C(C(=O)O)N2C(=O)[C@@H](NC(=O)Cc3csc(N)n3)[C@H]2SC1	.	-4.0	.	i
CC(=O)c1cc(-c2ccc(F)cc2)n(CCC(=O)NCc2ccccc2C)c1C	i	-9.7	i	.
CCCCn1c(=N)n(CCOc2ccccc2OC)c2ccccc21	i	64.5*	i	i
Cc1cc(-n2c(C)nc3ccccc3c2=O)ccc1NC(=O)c1ccccc1[N+](=O)[O-]	i	94.0*	i	i
CCc1ccc(C2c3c(-c4ccccc4O)n[nH]c3C(=O)N2Cc2ccncc2)cc1 (centres undefined)	i	-2.2	?	i
CCn1c(CN2CCCCC2)nc2cc(NC(=O)c3ccccc3[N+](=O)[O-])ccc21	i	-4.2	i	i
O=C(CSc1nc2c(c(=O)[nH]1)CCC2)Nc1cc(C(F)(F)F)ccc1Cl	i	82.6*	i	i
Cc1ccc(-n2c(C)cc(/C=C(\C#N)C(=O)Nc3ccc(C)c(C)c3)c2C)cc1	i	11.8	i	i
COc1ccc(-c2nc(CNC(=O)Nc3ccccc3)c(C)o2)c(OC)c1	i	64.7*	i	i
COc1ccccc1NC(=O)COc1ccc(-c2nn(C)c(=O)c3ccccc23)cc1	i	95.1*	i	i
CC(=O)c1cc(-c2ccccc2)n(CC(=O)NCc2ccccc2C)c1C	i	79.7*	i	.
O=C(CSc1ncc(CO)n1Cc1ccccc1)Nc1nc2ccccc2s1	i	60.3*	i	i
CCOc1ccccc1C(=O)Nc1cc2c(cc1N1CCCCC1)n(C)c(=O)n2C	i	69.7*	i	.
O=C(Nc1nc2ccc(F)cc2s1)c1nc(S(=O)(=O)Cc2ccccc2F)ncc1Cl	i	105.3*	i	i
CC(Sc1nc2c(c(=O)[nH]1)CCCC2)C(=O)Nc1cc(C(F)(F)F)ccc1Cl (centres undefined)	i	24.9	i	i
COCCc1ccc(OCC2CO2)cc1 (centres undefined)	.	-7.1	.	i
CC(C)(C)CC(=O)OCC(=O)[C@@]1(O)CC[C@H]2[C@@H]3CCC4=CC(=O)C=C[C@]4(C)[C@H]3[C@@H](O)C[C@@]21C	.	119.3*	.	i
O=C(NCCc1ccc(Cl)cc1)c1ccc2c(c1)N(Cc1ccc(F)cc1Cl)C(=O)CS2	i	9.0	i	i
O=C(NCCCN1CCN(c2ccccc2)CC1)c1cc2c(s1)-c1ccccc1OC2	i	0.1	i	i
Cc1ccccc1C(=O)Nc1ccc(C(=O)N2CCCC(N(C)C)c3ccccc32)cc1 (centres undefined)	.	3.3	.	i
Cc1cc(Br)ccc1NC(=O)c1ccc(NS(=O)(=O)c2c(C)noc2C)cc1	i	63.8*	i	i
